PubChem BioAssay AID1220 (Sanford-Burnham Center for Chemical Genomics, 2008)
In all, about 190,000 compounds went through this assay and about 1,300 (0.68%) were called active. Cut-off read from the data, not from the text of the source: active = inhibition above about 50%; inactive = the rest. Many of the other results were omitted from the sample, so actives are more common in it than they were.

Target: Mannose-6-phosphate isomerase (Homo sapiens) (UniProt P34949)
Test: MPI inhibition at elevated mannose 6-phosphate – biochemical, fluorescence intensity, high mannose 6-phosphate, primary screen (AID 1220)
Conditions: recombinant PMI enzyme, coupled fluorescence intensity; at 20 µM; hits give high values

Sequence of Mannose-6-phosphate isomerase (Homo sapiens) (P34949 whole entry, looked up): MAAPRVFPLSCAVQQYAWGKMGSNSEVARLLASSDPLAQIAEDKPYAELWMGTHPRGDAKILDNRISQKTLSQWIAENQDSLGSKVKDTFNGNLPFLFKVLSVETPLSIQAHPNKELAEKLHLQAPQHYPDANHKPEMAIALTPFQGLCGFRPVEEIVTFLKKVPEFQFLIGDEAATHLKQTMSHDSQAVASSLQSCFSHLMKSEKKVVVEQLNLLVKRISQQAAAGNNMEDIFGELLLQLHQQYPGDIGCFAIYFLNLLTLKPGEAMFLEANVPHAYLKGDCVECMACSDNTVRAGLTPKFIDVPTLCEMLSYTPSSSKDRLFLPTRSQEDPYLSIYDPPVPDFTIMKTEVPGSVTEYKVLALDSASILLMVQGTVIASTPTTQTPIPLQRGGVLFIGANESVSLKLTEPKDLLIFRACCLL

inhibition, inactive:
C#CCOC(=O)Nc1cccn(Cc2c(Cl)cccc2Cl)c1=O -71%
CCn1c(SCC(=O)c2ccc(C)cc2)nnc1-c1ccoc1C -13.6%
c1ccn2c(Cc3nnc4ccccn34)nnc2c1 -7.1%
CC(C)(CO)Nc1ccc([N+](=O)[O-])cc1[N+](=O)[O-] 0.9%
COc1ccc(S(=O)(=O)Nc2ccc(O)c(Sc3ncn[nH]3)c2)cc1 13%
CSc1ccc(/C=N/NC(=O)CN2CCN(Cc3ccccc3Cl)CC2)cc1 0.4%
COC(=O)c1nn(-c2ccc(C)cc2)ccc1=O -2.7%
COc1ccc(NC2CC(=O)N(C(C)C)C2=O)cc1 (stereo unspecified) 8.8%
O=C(NC(=S)Nc1ccc2c(c1)C(=O)c1ccccc1C2=O)c1ccc(F)cc1 -25.8%
CCOc1cc(N2CCOCC2)c(OCC)cc1NC(=O)CSc1nccc(C)n1 19.5%
COc1ccc(Cn2cc(C(=O)c3ccccc3)c(=O)c3cc(OC)ccc32)cc1 15.1%
O=C(CSc1ncn(-c2ccccc2)n1)Nc1nncs1 5.2%
CC(=O)OCCNc1cc(Sc2nc3ccccc3[nH]2)c2nonc2c1[N+](=O)[O-] 26.1%
Cc1nc2cc(N)ccc2n1-c1ccccc1 21.5%
Cc1ccc(NC(=O)CCC(=O)N/N=C/c2cccs2)cc1 -0.5%
CCC(C)N(C(=O)CSc1nc(-c2ccccc2)cs1)C1CCS(=O)(=O)C1 (stereo unspecified) 3.2%
CCOC(=O)N1CCN(S(=O)(=O)c2ccc(C(=O)NNc3nc4c(C)cccc4s3)cc2)CC1 1.7%
CCc1ccc(C2=NN(S(C)(=O)=O)C(c3cccs3)C2)cc1 (stereo unspecified) 3.7%
O=C(Nc1cccc2ncccc12)c1ccc(-c2ccc(Br)cc2)o1 40.4%
CCc1ccc(NC(=O)c2c(C(=O)Nc3ccccc3)sc3nc(C)cc(=O)n23)cc1 -2.4%
CN1CCc2ccccc2C1C1CCNCC1 (stereo unspecified) 8.3%
CCCCOC(=O)C1[C@H]2C(=O)N(CCc3ccccc3)C[C@]23C=C[C@H]1O3 (stereo partly specified) -0.4%
N#C/C(=C/c1ccc(N2CCOCC2)o1)c1ccc(Cl)cc1 42.5%
O=C1c2ccccc2C(Nc2ccc3c(c2)OCCO3)N1Cc1ccco1 (stereo unspecified) 0.2%
CC(C)C(=O)Nc1ccc2nn(-c3ccccc3)nc2c1 -0.5%
CC(=O)N1CCC2(CC1)CC(=O)c1cc(OCC(=O)N3CCOCC3)ccc1O2 -1.2%
CC(C)(C)CNc1cc(N2CCCC2)ccc1[N+](=O)[O-] 11.3%
O=C1N/C(=C\c2ccccc2)C(O)=C1C=NCc1ccccc1 -1.9%
CC1(C)CC(=O)C(/C=N/c2ccccn2)=C(O)C1 -6.9%
c1ccc(OCCCc2nc(-c3cccnc3)no2)cc1 -2.4%
CCOC(=O)N1CCC2(CC1)C(C#N)=C(N)Oc1c2c(C)nn1-c1cccc(Cl)c1 -99.5%
Cc1cccc(Cn2ccc(NC(=O)c3cccnc3)n2)c1 -9.3%
COC(=O)c1cc(C(=O)OC)cc(-n2c(C)cc(C(=O)COC(=O)CNS(=O)(=O)c3ccc(C)cc3)c2C)c1 6.4%
N#C/C(=C\c1ccc(-c2ccc(F)cc2)o1)C(=O)Nc1nc(-c2cccs2)cs1 30.8%
Cc1ccc(N=Cc2ccc(N(C)C)cc2)cc1 9.3%
Cc1cccc(C)c1NC(=S)/C(=C(\[O-])c1cccs1)[n+]1ccccc1 5.5%
CN(CCO)c1nc(N)c2c(N)nc3c(c2c1C#N)CC(=O)N3Cc1cccs1 33.7%
CC(=O)c1cc2c(cc1N/C(=N/S(=O)(=O)c1ccc(C)cc1)c1ccc(Cl)cc1)OCO2 7.7%
CC(C)C1C(C#N)=C(N)Oc2n[nH]c(-c3ccccc3)c21 (stereo unspecified) 9%
Cc1sc2cc3c(c(C(=O)c4ccccc4)[n+]2c1C)-c1cccc2cccc-3c12 -1.5%
COc1ccccc1/C=N/NC1=NCCCCC1 0.4%
Cc1c(Br)c(=O)oc2c(Br)c(O)ccc12 -8.7%
CC(=O)Nc1cc(C(C)C)c(O)c(C(C)C)c1 6.7%
CCOC(=O)c1ccccc1NC1OC(=O)c2ccccc21 (stereo unspecified) 6.8%
CC1CCN(S(=O)(=O)c2ccc(C(=O)OCc3ccc4c(c3)OCO4)cc2)CC1 -5.5%
CCOc1cc(NC(=S)NCC2CCCO2)c(OCC)cc1NC(=O)C1CC1 (stereo unspecified) 5.5%
CC(C)CC1(C)NC(=O)N(CC(=O)NC(=O)Nc2ccc3c(c2)OCCO3)C1=O (stereo unspecified) 7%
COc1ccc(OC)c(-n2c(=S)[nH]c3c(sc(=S)n3-c3ccccc3)c2=O)c1 9.2%
CCN(CC(=O)Nc1ccc2c(c1)OCCO2)CC(=O)Nc1ccc2c(c1)OCO2 5.7%
Cc1cc(C)n(-c2cc(N3CCOCC3)nc(-c3ccccc3)n2)n1 8.9%
CCOCCCn1c(=N)c(C(=O)NCc2ccc3c(c2)OCO3)cc2c(=O)n3ccccc3nc21 -7.7%
Cc1nn(-c2ccccc2)c2c1C1(C(=O)N(C)c3ccccc31)C(C#N)=C(N)O2 (stereo unspecified) 21.9%
Cc1ccc(C=Nc2ccccc2C(N)=O)cc1 0.6%
O=[N+]([O-])c1ccc(O)c(C=Nc2ccc3nc(-c4ccccc4)[nH]c3c2)c1 8.2%
CCOc1cccc(OCCOc2ccc(C(=O)c3ccccc3)cc2)c1 10.2%
O=C(Nc1nccs1)c1ccc(CSc2nnnn2-c2ccccc2)cc1 -6.7%
O=C(O)c1cccc(NS(=O)(=O)c2ccc(C3CCCCC3)cc2)c1 -7%
OCCOCCOc1ccc(-c2nn[nH]n2)cc1 -12.5%
O=C(Nc1ccccc1)C1=C[C@@H](c2ccccc2)C[C@@H](OCc2ccc(CO)cc2)O1 15.7%
COc1ccc(/C(C)=N/NC(=O)C2CC2)cc1 -2.9%
O=[N+]([O-])c1cc(CN2CCN(c3ccccc3)CC2)c(O)c2ncccc12 35.7%
COc1ccc(-n2c(C)cc(/C=C/c3nc(O)c([N+](=O)[O-])c(=O)[nH]3)c2C)cc1 1.6%
COc1ccc(N(CC(=O)NCc2ccccc2OC)S(=O)(=O)c2ccccc2[N+](=O)[O-])c(OC)c1 -1.5%
O=C(NCCN1CCN(c2ccccc2)CC1)C1(S(=O)(=O)c2ccc(Cl)cc2)CC1 18%
Cc1nn(C)cc1C1C(C#N)=C(N)N(c2cccnc2)C2=C1C(=O)CCC2 (stereo unspecified) 28.3%
CN(C)C(=S)Nc1ccc2c(c1)OCO2 11.8%
Cc1nc(-c2ccccc2)nc2[nH]c(C(C)C)cc(=O)c12 16.9%
COC(=O)C1=C(C)NC(C)=C([N+](=O)[O-])C1c1ccccc1C(F)(F)F (stereo unspecified) -0.9%
CCOC(=O)c1nn(-c2ccccc2)c(=O)c2c(NC(C)=O)scc12 0%
Brc1ccc(-c2ccc(/C=N/Nc3nc(N4CCOCC4)nc(N4CCOCC4)n3)o2)cc1 5.4%
COCCNC(=O)/C(C#N)=C/c1cc(C)n(C2CCCCC2)c1C -6.4%
CN(CP(=O)(O)CCc1ccccc1)S(C)(=O)=O 3.2%
Fc1ccccc1NC(=S)Nc1cccc2cnccc12 9.4%
Cc1cccc(C(=O)NCCN(C)C)c1 3%

inhibition, active:
O=C(c1cccc(F)c1)N1CCN(c2ccc([N+](=O)[O-])c3cccnc23)CC1 62.3%
CCOc1cc(/C=C2\C(=O)N(c3ccc(C(N)=O)cc3)N=C2C)ccc1OC(=O)c1cccs1 61.4%
c1ccc(-c2cc3nccc(-c4ccccn4)n3n2)cc1 61.5%
O=[N+]([O-])c1ccc(Cl)c(C2Nc3cccc4cccc(c34)N2)c1 60.2%
Cc1nn(-c2ccccc2)c2[nH]c(=O)c(CNc3ccc4c(c3)OCCO4)cc12 54.2%
CN(C)c1cccc2c1C(=O)c1ccccc1C2=O 55.7%
CCOC(=O)C(NC(=O)Nc1cccc(C)n1)(OCC(F)(F)F)C(F)(F)F (stereo unspecified) 59.1%
CCCSc1cc(NCCOC(=O)CCC)c([N+](=O)[O-])c2nonc12 50.7%
COc1ccc2c(c1)CCc1cnc(N)nc1-2 60%
COc1ccc(S(=O)(=O)N2CCOC2CNC(=O)C(=O)NCCc2ccc(OC)c(OC)c2)cc1C (stereo unspecified) 52.2%
NC(CO)C(=O)NNCc1ccc(O)c(O)c1O (stereo unspecified) 60.4%
COc1ccc(C(C)=O)c2c(O)cccc12 56.5%
COc1ccc(CCN2C(=O)CC(NCc3ccc4c(c3)OCO4)C2=O)cc1OC (stereo unspecified) 51%
COC(=O)Nc1cccn(Cc2c(Cl)cccc2Cl)c1=O 58.7%
N#Cc1c(N2CCCCC2)nc(N)c2c(N)nc3c(c12)CC(c1ccccc1)O3 (stereo unspecified) 56.5%
CCCCN1C(=O)Cc2c1nc(N)c1c(N)nc(N(CCC)CCC)c(C#N)c21 56%
CC(=O)OCCNc1cc(N2CCN(C)CC2)c2noc3c2c1C(=O)c1ccccc1-3 50.5%
